Laboratory results reported in PubChem BioAssay AID1159580 (chemical genetic matrix, 2015).
Out of some 5,500 compounds screened, about 2,000 (36%) were called active. Not shown: some 18% with an inconclusive outcome. No stated cut-off is given here; in the data, active means normalized growth mostly below about 0.91 (no sharp cut-off); inconclusive means no clear call, values can overlap the other calls; inactive means mostly above about 0.92. The list shows a part of the results.

Experiment: chemical genetic growth profiling, strain panel (AID 1159580);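 further: tested at 20 µM; growth read once vehicle control cultures reached saturation at 30 °C; 1 = growth at the plate median or of vehicle wells; lower values mean less growth of the strain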
Settings: S. cerevisiae deletion strains, growth OD

Measured: normalized growth

C=C1CC2C3C=C(C)C4=CC(=O)CC[C@]4(C)C3CC[C@]2(C)[C@@]1(OC(C)=O)C(C)=O (stereo partly drawn)
inactive: locus YHR030C, strain SLT2, active compounds read low 0.955 | locus YHR079C, strain IRE1, active compounds read low 0.933 | locus YJL095W, strain BCK1, active compounds read low 0.955 | locus YJR066W, strain TOR1, active compounds read low 0.922 | locus YLR113W, strain HOG1, active compounds read low 0.92 | locus YNL183C, strain NPR1, active compounds read low 0.876 | locus YOR231W, strain MKK1, active compounds read low 0.955 | locus YPL256C, strain CLN2, active compounds read low 0.916
